The nature of experiment [1]: qHTS RealTime-Glo MT Cell Viability Assay in HepG2 cells - 40 hour (AID 1224870). Further: nearly all actives have a fitted effect of over 50% in size. A digest of the protocol:
(§1)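 HepG2 cells mixed with RealTime-Glo MT reagents (NanoLuc plus cell-permeant prosubstrate) were seeded at 600 cells/well, incubated 5 h at 37 C/5% CO2, then pinned with compounds in DMSO; nonlytic luminescence tracked viability during 40 h treatment.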

The nature of experiment [2]: A CellTox Green Cytotoxicity Assay to monitor cytotoxicity in HEK293 cells - 40 hour (AID 1224871). Further: nearly all actives have a fitted effect of over 45% in size. A digest of the protocol:
(§2)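 Seeding of HEK293 cells together with cytotoxicity dye preceded a 5 h incubation at 37 C/5% CO2. Test compounds in DMSO were then added and fluorescence monitored across 40 h.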

Experiment [3] in a line: qHTS RealTime-Glo MT Cell Viability Assay in HEK293 cells - 16 hour (AID 1224872). Further: nearly all actives have a fitted effect of over 50% in size. Further: potency means the concentration at half of the fitted maximal effect. In outline: (§3)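 Tox21 10K qHTS, HEK293, 600 cells/well, RealTime-Glo reagent co-dispensed with cells; 5 h preincubation, compound by pintool, 37 C, luminescence at 0–40 h.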
In general terms: qHTS replaces the single test concentration by a dilution series.

Experiment [4] is described as follows: qHTS RealTime-Glo MT Cell Viability Assay in HepG2 cells - 8 hour (AID 1224873). Further: nearly all actives have a fitted effect of over 55% in size. A digest of the protocol:
as §1

A short description of experiment [5]: qHTS RealTime-Glo MT Cell Viability Assay in HEK293 cells - 40 hour (AID 1224874). Further: nearly all actives have a fitted effect of over 50% in size. Further: potency means the concentration at half of the fitted maximal effect. The following applies: RealTime-Glo luminescence; max response: active compounds read low. In outline: (§4)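 Tox21 screen in HEK293 using RealTime-Glo MT chemistry, with cells and reagent co-dispensed. Luminescence proportional to viable cell number was captured at intervals during 40 h compound exposure at 37 C.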

Experiment [6] is described as follows: A CellTox Green Cytotoxicity Assay to monitor cytotoxicity in HEK293 cells - 24 hour (AID 1224875). Further: series mostly up to about 77 µM; nearly all actives have a fitted effect of over 45% in size. A digest of the protocol:
as §2

Experiment [7] can be described thus: A CellTox Green Cytotoxicity Assay to monitor cytotoxicity in HepG2 cells - 16 hour (AID 1224876). Further: nearly all actives have a fitted effect of over 45% in size. In outline:
(§5)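 Nonlytic assay: viable cells exclude the dye, so fluorescence scales with cell death. HepG2 at 600 cells/well, compounds added after 5 h, signal read across 40 h.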

Experiment [8] is described as follows: qHTS RealTime-Glo MT Cell Viability Assay in HepG2 cells - 32 hour (AID 1224877). Further: nearly all actives have a fitted effect of over 55% in size. In outline:
(§6)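 Cells + NanoLuc/prosubstrate dispensed (600 cells/well) → 5 h at 37 C/5% CO2 → compounds in DMSO transferred → 40 h incubation at 37 C, luminescence read at 0, 8, 16, 24, 32, 40 h.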

Experiment [9] is described as follows: A CellTox Green Cytotoxicity Assay to monitor cytotoxicity in HepG2 cells - 24 hour (AID 1224878). Further: nearly all actives have a fitted effect of over 45% in size. A digest of the protocol:
as §5

Experiment [10] in a line: A CellTox Green Cytotoxicity Assay to monitor cytotoxicity in HepG2 cells - 40 hour (AID 1224879). Further: nearly all actives have a fitted effect of over 40% in size. A digest of the protocol: as §5
Experiment [11] in a line: qHTS RealTime-Glo MT Cell Viability Assay in HEK293 cells - 0 hour (AID 1224880). A digest of the protocol: as §4
The nature of experiment [12]: A CellTox Green Cytotoxicity Assay to monitor cytotoxicity in HEK293 cells - 32 hour (AID 1224881). Further: nearly all actives have a fitted effect of over 40% in size. In outline: as §2
The nature of experiment [13]: A CellTox Green Cytotoxicity Assay to monitor cytotoxicity in HepG2 cells - 0 hour (AID 1224882). Further: nearly all actives have a fitted effect of over 35% in size. In outline: as §5
Experiment [14] in a line: A CellTox Green Cytotoxicity Assay to monitor cytotoxicity in HepG2 cells - 32 hour (AID 1224883). Further: nearly all actives have a fitted effect of over 50% in size. In outline:
as §5

A short description of experiment [15]: A CellTox Green Cytotoxicity Assay to monitor cytotoxicity in HEK293 cells - 8 hour (AID 1224884). Further: nearly all actives have a fitted effect of over 35% in size. A digest of the protocol:
as §2

Experiment [16] can be described thus: qHTS RealTime-Glo MT Cell Viability Assay in HEK293 cells - 24 hour (AID 1224886). Further: nearly all actives have a fitted effect of over 50% in size. Further: potency means the concentration at half of the fitted maximal effect. In outline: as §3
A short description of experiment [17]: qHTS RealTime-Glo MT Cell Viability Assay in HEK293 cells - 8 hour (AID 1224887). Further: nearly all actives have a fitted effect of over 50% in size. Further: potency means the concentration at half of the fitted maximal effect. A digest of the protocol: as §4
A short description of experiment [18]: A CellTox Green Cytotoxicity Assay to monitor cytotoxicity in HEK293 cells - 16 hour (AID 1224888). Further: nearly all actives have a fitted effect of over 35% in size. In outline: as §2
Experiment [19] can be described thus: qHTS RealTime-Glo MT Cell Viability Assay in HepG2 cells - 0 hour (AID 1224889). Further: nearly all actives have a fitted effect of over 50% in size. A digest of the protocol:
as §6

The nature of experiment [20]: qHTS RealTime-Glo MT Cell Viability Assay in HepG2 cells - 16 hour (AID 1224885). Further: nearly all actives have a fitted effect of over 50% in size. In outline:
as §6

A number with no mark means an inactive call. Records with an inconclusive call do not appear. Activity calls are given as the source filed them. The call rests on the fitted dose curve; in most records, active means well fitted curve in the direction sought with a large enough effect in the repeat runs; inconclusive means weak or mixed curves; inactive means no such curve, though single readings can be large; an effect the other way counts as inactive or inconclusive.
On the % scale 0 is the no-effect control and ±100 the full control effect.

Consider `CCCN(CCC)c1c([N+](=O)[O-])cc(S(C)(=O)=O)cc1[N+](=O)[O-]`, for which the Potency result in [1], in experiment [2], in experiment [4], in experiment [6], in experiment [7] and in experiment [8] was “inactive” throughout. The Potency result in experiment [9], in experiment [10], in [11], in [12], in experiment [13] and in experiment [14] was “inactive” in each case. In addition, the Potency entry in experiment [15], in experiment [18] and in experiment [19] was “inactive” in each case. In addition, the Potency in experiment [3] is 15.5 µM (active); in experiment [5], 15.5 µM (active); in experiment [16], 13.8 µM (active); in [17], 13.8 µM (active).

Regarding `COC(=O)c1cncn1C(C)c1ccccc1` (stereo not drawn), the Potency result in [1], in [2], in experiment [3], in [4], in experiment [6] and in experiment [7] was “inactive” each time. Also, the Potency result in experiment [8], in [9], in experiment [10], in experiment [11], in experiment [12] and in experiment [13] was “inactive” throughout. The Potency entry in experiment [14], in experiment [20], in experiment [16], in [17], in experiment [18] and in experiment [19] was “inactive” throughout. Moreover, the max response in experiment [5] was 1.22%.

For `O=C(CBr)Nc1ccc(Cl)cc1C(=O)c1ccccc1F`, the Potency entry in experiment [1], in experiment [2], in experiment [3], in [4], in experiment [6] and in experiment [7] was “inactive” throughout. Moreover, the Potency entry in experiment [8], in [9], in experiment [10], in [11], in [12] and in experiment [13] was “inactive” each time. The Potency entry in experiment [15], in [20], in experiment [16], in experiment [17] and in experiment [18] was “inactive” throughout. For the same molecule, the max response in [5] is -13.4%.

Consider `CCOP(=S)(Oc1ccc([N+](=O)[O-])cc1)c1ccccc1` (stereo not drawn), for which the Potency result in experiment [1], in experiment [2], in [3], in experiment [4], in [6] and in experiment [7] was “inactive” throughout. Besides, the Potency result in experiment [8], in [9], in experiment [10], in experiment [11], in [12] and in experiment [13] was “inactive” each time. Also, the Potency result in [15], in experiment [20], in experiment [16], in experiment [17], in [18] and in experiment [19] was “inactive” throughout. In addition, in [5], the max response is 9.18%.

Turning to `C=CC(=O)OCC(C)C`, the Potency entry in experiment [1], in experiment [2], in [3], in experiment [4], in experiment [6] and in experiment [7] was “inactive” each time. Moreover, the Potency result in experiment [8], in experiment [9], in experiment [10], in experiment [11], in experiment [12] and in [13] was “inactive” throughout. The Potency entry in [15], in [20], in experiment [16], in [17], in experiment [18] and in [19] was “inactive” throughout. Moreover, the max response in experiment [5] is 15.8%.

Consider `CC(=O)CCC(C)=O`, for which the Potency result in [1], in experiment [2], in experiment [3], in experiment [4], in experiment [6] and in [7] was “inactive” throughout. The Potency entry in experiment [8], in experiment [9], in [10], in experiment [11], in experiment [12] and in experiment [13] was “inactive” throughout. Further, the Potency result in experiment [14], in experiment [15], in [16], in [17], in experiment [18] and in experiment [19] was “inactive” in each case. For the same molecule, the max response in [5] is 11.7%.

Take `CCBr`: the Potency result in experiment [1], in experiment [2], in experiment [3], in experiment [4], in [6] and in experiment [7] was “inactive” each time. Further, the Potency entry in [8], in experiment [9], in [10], in experiment [11], in [12] and in [13] was “inactive” in each case. Moreover, the Potency result in experiment [14], in experiment [15], in experiment [16], in experiment [17], in experiment [18] and in [19] was “inactive” throughout. Further, the max response in experiment [5] was 6.85%.

Consider `CC(C)(CCl)C(=O)Cl`, for which the Potency entry in experiment [1], in experiment [2], in experiment [3], in experiment [4], in experiment [6] and in experiment [7] was “inactive” in each case. Moreover, the Potency entry in experiment [8], in [9], in experiment [10], in experiment [11], in [12] and in experiment [13] was “inactive” each time. Besides, the Potency entry in experiment [14], in [15], in experiment [16], in [17], in experiment [18] and in experiment [19] was “inactive” in each case. Further, the max response in experiment [5] is 0.815%.

With `CCCCC(CC)COP(=O)(Oc1ccccc1)Oc1ccccc1` (stereo not drawn), the Potency entry in [1], in experiment [2], in [3], in experiment [4], in [6] and in experiment [7] was “inactive” throughout. Further, the Potency entry in [8], in experiment [9], in [10], in [11], in experiment [12] and in experiment [13] was “inactive” throughout. The Potency result in [14], in experiment [15], in experiment [20], in experiment [17], in [18] and in experiment [19] was “inactive” throughout. Moreover, the max response in experiment [5] was -24.3%.

Take `O=[N+]([O-])c1ccccc1CCl`: the Potency result in experiment [1], in experiment [2], in experiment [3], in [4], in experiment [6] and in experiment [7] was “inactive” each time. The Potency result in [8], in experiment [9], in [10], in [11], in experiment [12] and in experiment [13] was “inactive” in each case. For the same molecule, the Potency entry in [14], in experiment [20], in experiment [16], in [17] and in [18] was “inactive” each time. The max response in experiment [5] was 8.2%.

Consider `CCc1ccc(C(=O)NN(C(=O)c2cc(C)cc(C)c2)C(C)(C)C)cc1`, for which the Potency entry in experiment [1], in [2], in experiment [3], in [4], in [6] and in [7] was “inactive” each time. For the same molecule, the Potency result in experiment [8], in experiment [9], in [10], in experiment [11], in [12] and in [13] was “inactive” each time. In addition, the Potency result in experiment [14], in experiment [20], in experiment [16], in experiment [17], in experiment [18] and in experiment [19] was “inactive” throughout. Moreover, the max response in experiment [5] was -11.5%.

Regarding `Nc1ccc([N+](=O)[O-])cc1[N+](=O)[O-]`, the Potency entry in experiment [1], in experiment [2], in experiment [3], in experiment [4], in [6] and in experiment [7] was “inactive” in each case. The Potency result in [8], in [9], in experiment [10], in experiment [11], in [12] and in [13] was “inactive” each time. The Potency entry in experiment [14], in [16], in experiment [17], in experiment [18] and in [19] was “inactive” in each case. Moreover, the max response in [5] was -23.5%.

Turning to `CCCCN=C=O`, the Potency entry in [1], in [2], in experiment [3], in experiment [4], in experiment [6] and in [7] was “inactive” each time. In addition, the Potency entry in [8], in [9], in experiment [10], in experiment [11], in experiment [12] and in experiment [13] was “inactive” in each case. The Potency result in experiment [15], in experiment [20], in experiment [16], in experiment [17], in experiment [18] and in experiment [19] was “inactive” each time. In addition, in experiment [5], the max response is 2.49%.

In the case of `CC(C)N(CCC(C(N)=O)(c1ccccc1)c1ccccn1)C(C)C` (stereo not drawn), the Potency entry in [1], in [2], in experiment [3], in experiment [4], in experiment [6] and in experiment [7] was “inactive” in each case. For the same molecule, the Potency result in [8], in experiment [9], in experiment [10], in experiment [11], in [12] and in experiment [13] was “inactive” each time. The Potency result in experiment [14], in experiment [20], in experiment [16], in experiment [17], in experiment [18] and in [19] was “inactive” throughout. The max response in experiment [5] is 2.75%.
